Bioassay records deposited in PubChem by National Center for Advancing Translational Sciences (NCATS).
HT1080NT lethal – kills 2HG-producing HT-1080-NT fibrosarcoma cells; HT-1080-NT fibrosarcoma viability, CellTiter-Glo ATP luminescence, 48 h; Potency, µM (top dose mostly 46.1 µM), most hits filed as cytotoxic; 360,000 compounds, 1.6% hits;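 also: NT is the 2HG producing partner of a matched IDH1 knockdown line; nearly all actives have a fitted effect of over 55% in size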
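Luminescent CellTiter-Glo readout after 48 hours of compound exposure at 37 degrees C defined viability of HT-1080-NT cells. Activity was normalized to DMSO wells and cell-free media wells; concentration-response curves were fitted and assigned curve classes.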
TDP1 cell CPT – growth inhibition of DT40 Tdp1-/-;hTDP1 cells with camptothecin (screen for TDP1 inhibitors); Potency, µM (doses to about 46.2 µM), actives largely listed as inhibitors; chicken DT40 Tdp1-/-;hTDP1 cells + 20 nM CPT, ATP luminescence, 48 h; AID 686979; 420,000 compounds, 12% hits; also: nearly all actives have a fitted effect of over 55% in size
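Chicken DT40 Tdp1-/- cells stably complemented with human TDP1 were seeded at 400 cells/well in medium containing 20 nM camptothecin, exposed to pin-transferred compounds, and grown at 37 °C for at least 48 hr. Viability was read as ATP luminescence.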
KB-V1 cytotox – KB-V1 MDR subline cytotoxicity; KB-V1 MDR cells viability, CellTiter-Glo, 72 h; Potency, µM (titrated, usually from 46.1 µM), actives largely listed as cytotoxic; 400,000 compounds, 3.4% hits; AID 1347076; also: nearly all actives have a fitted effect of over 60% in size
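Compound-treated KB-V1 multidrug-resistant cells, 72 h, 37 degrees C; viability by CellTiter-Glo. Fitted qHTS curves give the values.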
KB-3-1 tox – KB-3-1 parental cell cytotoxicity | Potency, µM (series often up to 46.1 µM), hits mostly cytotoxic | KB-3-1 viability, CellTiter-Glo ATP luminescence, 72 h | 400,000 compounds, 1.4% hits; also: nearly all actives have a fitted effect of over 60% in size
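Screening of KB-3-1 cells (DMEM, 10% FBS, phenol-red free) ran from lowest to highest compound concentration; after 72 h at 37 °C viability was read luminescently and curves fitted.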
HT1080 IDH1KD tx – toxicity to HT-1080 IDH1 knockdown cells (counter line). HT-1080 IDH1 knockdown viability, ATP luminescence, 48 h. Potency, µM (series often up to 46.1 µM), hits mostly cytotoxic. 360,000 compounds, 2% hits
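% activity derives from luminescence (CellTiter-Glo), normalised to DMSO and no-cell wells. HT-1080-IDH1KD cells, 750/well, had 48 h compound exposure at 37 °C.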
DT40 TDP1 no CPT – qHTS for Inhibitors of human tyrosyl-DNA phosphodiesterase 1 (TDP1): qHTS in cells in absence of CPT. Potency, µM (series often up to 46.2 µM), hits mostly inhibitors. AID 686978, 2013. DT40 Tdp1-/- hTDP1 cells, no CPT, ATP luminescence, 48 h. 420,000 compounds, 15% hits; also: nearly all actives have a fitted effect of over 55% in size
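Readout: luminescence from CellTiter-Glo after 30 min in the dark at RT. Cells: DT40 Tdp1-/- with stable hTDP1, 400/well. Exposure: compounds alone, ≥48 hr, 37 °C.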
Large screens that a line does not name were inactive; ! = not confirmed by another sample. Shown are actives, neighbours in structure and some others; about 19% of the full set was active somewhere. Calls follow the shape of the dose curve; as a rule, active = well fitted curve in the direction sought with a large enough effect; inconclusive = small, poorly fitted or top-dose-only effect, or another doubt; inactive = no such curve, though single readings can be large; an effect the other way counts as inactive or inconclusive.

CN(C)CCNc1cccc2sc3ccc(O)cc3c(=O)c12	HT1080NT lethal 9.2µM, TDP1 cell CPT 0.184µM, KB-V1 cytotox 23.1µM, KB-3-1 tox 16.4µM, HT1080 IDH1KD tx 11.6µM, DT40 TDP1 no CPT 0.326µM
OC(c1ccccc1)c1nc(-c2csc3ccccc23)cs1 (configuration not stated)	HT1080NT lethal inconclusive, TDP1 cell CPT inconclusive
CCC1CCc2sc(C(=O)NCC(c3ccc(OC)cc3)N3CCOCC3)cc2C1 (configuration not stated)	TDP1 cell CPT 23µM, DT40 TDP1 no CPT 13µM
COc1ccc(N(C)S(=O)(=O)c2cccc(C(=O)Nc3ccc4c(c3)OCCO4)c2)cc1	TDP1 cell CPT 16µM, DT40 TDP1 no CPT 15µM
CCOC(=O)C1=C(C)Nc2ncnn2C1c1cccs1 (configuration not stated)	none
CCOC(=O)Cn1c(=N)n(CCOc2ccc3ccccc3c2)c2ccccc21	HT1080NT lethal inconclusive, TDP1 cell CPT 18µM, HT1080 IDH1KD tx inconclusive, DT40 TDP1 no CPT inconclusive
O=C(c1cc(C2CC2)nn1-c1ccccc1)N1CCN(S(=O)(=O)c2cccc(F)c2)CC1	TDP1 cell CPT inconclusive, KB-V1 cytotox inconclusive
CCOC(=O)C[C@H]1c2ccccc2S(=O)(=O)N1Cc1cccc(C(F)(F)F)c1	TDP1 cell CPT inconclusive, KB-V1 cytotox 10µM!, KB-3-1 tox 16µM!, DT40 TDP1 no CPT 13µM
Cc1ccc(NC(=O)CCC(=O)c2cccs2)cc1	none
COc1ccc(CCNC(=O)CSc2cc(=O)n(C)c3ccccc23)cc1OC	none (no result: HT1080NT lethal, HT1080 IDH1KD tx)
COc1ccc(C(=O)C2CCCN(Cc3cc(C)c(O)c(C)c3)C2)c(OC)c1 (configuration not stated)	HT1080NT lethal inconclusive, TDP1 cell CPT inconclusive, DT40 TDP1 no CPT 21µM
Cc1[nH]n(-c2ccccc2)c(=O)c1N=Nc1nccs1	HT1080NT lethal 11µM, TDP1 cell CPT 18µM, KB-V1 cytotox inconclusive, HT1080 IDH1KD tx 4µM, DT40 TDP1 no CPT 23µM
CCN(C(=O)CSc1ncc(S(=O)(=O)c2ccc(C)c(Cl)c2)c(=O)[nH]1)c1cccc(C)c1	none (no result: HT1080NT lethal, TDP1 cell CPT, HT1080 IDH1KD tx, DT40 TDP1 no CPT)
CCCc1ccc(Oc2cc(NN3CCCCC3)c([N+](=O)[O-])cc2[N+](=O)[O-])cc1	none
Cc1cc(NC(=O)c2csc([C@@H]3O[C@H](CO)[C@H](O)[C@H](O)[C@H]3O)n2)n(C)n1	none
Cc1cccc(C)c1NC(=O)CNC(=O)CN1C(=O)NC2(CCc3ccccc32)C1=O (configuration not stated)	none
Cn1cccc1/C=N/N1CCN(Cc2cccc3ccccc23)CC1	TDP1 cell CPT inconclusive, DT40 TDP1 no CPT 13µM
COc1ccc(C(=O)Nc2ccc(OCC(=O)N3CCOCC3)cc2)c(OC)c1OC	none
COc1cc([C@H]2Oc3c(OC)cc(CCCO[C@@H]4O[C@H](CO)[C@@H](O)[C@H](O)[C@H]4O)cc3[C@@H]2CO)ccc1O	KB-V1 cytotox inconclusive
COC(=O)c1ccccc1N(Cc1ccccc1)S(C)(=O)=O	none
COc1ccccc1CCc1nnc(CCC(=O)N(C)Cc2cccc3cnccc23)o1	TDP1 cell CPT inconclusive, DT40 TDP1 no CPT 23.1µM
N=c1c2c(-c3ccccc3)c(-c3ccccc3)n(Cc3ccccc3)c2ncn1CCO	KB-V1 cytotox 18µM, HT1080 IDH1KD tx inconclusive
